# Unmarked numbers belong to inactive results.
# Compound: C#CCNC(=O)CCSSCCC(=O)NCCc1ccc(C=O)c(C=O)c1
# Assay: lysine labeling ratio R10:1 (500 µM / 50 µM probe), SILAC-ABPP in living cells; higher = lower intrinsic lysine reactivity toward the probe, active = 2 or less
# Conditions: HeLa; probe concentrations 500 vs 50 µM
# Procedure, shortened: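 The two probe levels, 50 µM and 500 µM, of an alkyne-tagged, disulfide-linked lysine probe were applied to living light and heavy SILAC HeLa cells in PBS at room temperature, and the labels were run in both forward and reverse orientation. Mixed lysates underwent biotin-azide click chemistry, trypsin digestion, neutravidin capture, DTT release and alkylation before LC-MS/MS on a TIMS-TOF Pro. R is the filtered median high-probe/low-probe MS1 peptide ratio for each lysine, summarised as the median over forward and reverse replicates. Nothing above 20 is reported; such values are set to 20.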
# UniProt P78371, sequence (P78371 whole entry): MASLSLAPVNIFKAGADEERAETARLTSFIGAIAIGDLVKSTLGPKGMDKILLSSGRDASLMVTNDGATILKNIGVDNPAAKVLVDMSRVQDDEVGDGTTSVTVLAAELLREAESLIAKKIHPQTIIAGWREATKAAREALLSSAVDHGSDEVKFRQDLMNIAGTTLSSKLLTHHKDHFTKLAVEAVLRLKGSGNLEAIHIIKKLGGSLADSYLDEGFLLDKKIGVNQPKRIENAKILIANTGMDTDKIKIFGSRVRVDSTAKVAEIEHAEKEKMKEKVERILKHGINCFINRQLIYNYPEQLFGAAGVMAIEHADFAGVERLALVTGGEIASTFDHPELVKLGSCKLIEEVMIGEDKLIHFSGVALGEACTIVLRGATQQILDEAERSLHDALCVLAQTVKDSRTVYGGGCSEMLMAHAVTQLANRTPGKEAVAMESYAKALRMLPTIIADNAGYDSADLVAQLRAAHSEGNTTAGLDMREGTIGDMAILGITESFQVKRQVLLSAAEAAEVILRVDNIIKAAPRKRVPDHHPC
# UniProt O43854, sequence (O43854 whole entry): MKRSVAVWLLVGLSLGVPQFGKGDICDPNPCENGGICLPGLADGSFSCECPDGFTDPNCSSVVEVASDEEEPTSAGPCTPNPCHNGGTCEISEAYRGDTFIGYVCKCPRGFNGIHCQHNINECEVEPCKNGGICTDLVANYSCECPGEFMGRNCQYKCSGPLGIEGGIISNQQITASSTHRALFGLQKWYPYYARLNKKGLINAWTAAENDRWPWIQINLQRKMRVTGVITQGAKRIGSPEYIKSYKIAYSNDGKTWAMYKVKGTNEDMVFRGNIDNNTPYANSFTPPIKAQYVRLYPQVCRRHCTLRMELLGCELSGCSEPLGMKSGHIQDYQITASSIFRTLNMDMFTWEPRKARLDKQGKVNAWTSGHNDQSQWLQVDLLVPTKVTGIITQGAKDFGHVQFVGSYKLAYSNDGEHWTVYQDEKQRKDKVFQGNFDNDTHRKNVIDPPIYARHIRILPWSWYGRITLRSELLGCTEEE
# UniProt P08727, sequence (P08727 whole entry): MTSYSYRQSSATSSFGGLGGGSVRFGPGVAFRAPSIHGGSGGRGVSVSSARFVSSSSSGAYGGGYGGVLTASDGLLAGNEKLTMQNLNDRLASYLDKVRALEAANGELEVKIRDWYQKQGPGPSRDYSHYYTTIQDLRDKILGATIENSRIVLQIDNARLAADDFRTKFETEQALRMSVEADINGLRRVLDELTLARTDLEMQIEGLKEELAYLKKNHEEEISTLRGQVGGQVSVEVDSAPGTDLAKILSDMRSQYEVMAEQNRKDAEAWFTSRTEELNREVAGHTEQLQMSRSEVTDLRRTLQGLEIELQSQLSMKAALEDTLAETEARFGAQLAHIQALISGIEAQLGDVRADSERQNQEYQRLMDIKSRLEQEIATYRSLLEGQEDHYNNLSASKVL
# UniProt Q96JJ7, sequence (Q96JJ7 whole entry): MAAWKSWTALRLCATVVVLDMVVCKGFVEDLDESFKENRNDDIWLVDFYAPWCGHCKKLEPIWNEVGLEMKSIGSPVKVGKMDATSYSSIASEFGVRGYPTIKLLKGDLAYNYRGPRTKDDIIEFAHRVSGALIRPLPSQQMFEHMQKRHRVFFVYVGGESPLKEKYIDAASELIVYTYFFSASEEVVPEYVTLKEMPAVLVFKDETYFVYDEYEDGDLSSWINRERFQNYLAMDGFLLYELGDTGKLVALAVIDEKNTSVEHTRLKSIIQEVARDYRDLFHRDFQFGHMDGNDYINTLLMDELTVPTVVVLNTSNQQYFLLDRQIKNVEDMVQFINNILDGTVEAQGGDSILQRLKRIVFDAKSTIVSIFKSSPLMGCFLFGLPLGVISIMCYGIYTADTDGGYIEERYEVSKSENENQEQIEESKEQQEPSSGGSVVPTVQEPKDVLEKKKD
# UniProt P21333, sequence (P21333 whole entry): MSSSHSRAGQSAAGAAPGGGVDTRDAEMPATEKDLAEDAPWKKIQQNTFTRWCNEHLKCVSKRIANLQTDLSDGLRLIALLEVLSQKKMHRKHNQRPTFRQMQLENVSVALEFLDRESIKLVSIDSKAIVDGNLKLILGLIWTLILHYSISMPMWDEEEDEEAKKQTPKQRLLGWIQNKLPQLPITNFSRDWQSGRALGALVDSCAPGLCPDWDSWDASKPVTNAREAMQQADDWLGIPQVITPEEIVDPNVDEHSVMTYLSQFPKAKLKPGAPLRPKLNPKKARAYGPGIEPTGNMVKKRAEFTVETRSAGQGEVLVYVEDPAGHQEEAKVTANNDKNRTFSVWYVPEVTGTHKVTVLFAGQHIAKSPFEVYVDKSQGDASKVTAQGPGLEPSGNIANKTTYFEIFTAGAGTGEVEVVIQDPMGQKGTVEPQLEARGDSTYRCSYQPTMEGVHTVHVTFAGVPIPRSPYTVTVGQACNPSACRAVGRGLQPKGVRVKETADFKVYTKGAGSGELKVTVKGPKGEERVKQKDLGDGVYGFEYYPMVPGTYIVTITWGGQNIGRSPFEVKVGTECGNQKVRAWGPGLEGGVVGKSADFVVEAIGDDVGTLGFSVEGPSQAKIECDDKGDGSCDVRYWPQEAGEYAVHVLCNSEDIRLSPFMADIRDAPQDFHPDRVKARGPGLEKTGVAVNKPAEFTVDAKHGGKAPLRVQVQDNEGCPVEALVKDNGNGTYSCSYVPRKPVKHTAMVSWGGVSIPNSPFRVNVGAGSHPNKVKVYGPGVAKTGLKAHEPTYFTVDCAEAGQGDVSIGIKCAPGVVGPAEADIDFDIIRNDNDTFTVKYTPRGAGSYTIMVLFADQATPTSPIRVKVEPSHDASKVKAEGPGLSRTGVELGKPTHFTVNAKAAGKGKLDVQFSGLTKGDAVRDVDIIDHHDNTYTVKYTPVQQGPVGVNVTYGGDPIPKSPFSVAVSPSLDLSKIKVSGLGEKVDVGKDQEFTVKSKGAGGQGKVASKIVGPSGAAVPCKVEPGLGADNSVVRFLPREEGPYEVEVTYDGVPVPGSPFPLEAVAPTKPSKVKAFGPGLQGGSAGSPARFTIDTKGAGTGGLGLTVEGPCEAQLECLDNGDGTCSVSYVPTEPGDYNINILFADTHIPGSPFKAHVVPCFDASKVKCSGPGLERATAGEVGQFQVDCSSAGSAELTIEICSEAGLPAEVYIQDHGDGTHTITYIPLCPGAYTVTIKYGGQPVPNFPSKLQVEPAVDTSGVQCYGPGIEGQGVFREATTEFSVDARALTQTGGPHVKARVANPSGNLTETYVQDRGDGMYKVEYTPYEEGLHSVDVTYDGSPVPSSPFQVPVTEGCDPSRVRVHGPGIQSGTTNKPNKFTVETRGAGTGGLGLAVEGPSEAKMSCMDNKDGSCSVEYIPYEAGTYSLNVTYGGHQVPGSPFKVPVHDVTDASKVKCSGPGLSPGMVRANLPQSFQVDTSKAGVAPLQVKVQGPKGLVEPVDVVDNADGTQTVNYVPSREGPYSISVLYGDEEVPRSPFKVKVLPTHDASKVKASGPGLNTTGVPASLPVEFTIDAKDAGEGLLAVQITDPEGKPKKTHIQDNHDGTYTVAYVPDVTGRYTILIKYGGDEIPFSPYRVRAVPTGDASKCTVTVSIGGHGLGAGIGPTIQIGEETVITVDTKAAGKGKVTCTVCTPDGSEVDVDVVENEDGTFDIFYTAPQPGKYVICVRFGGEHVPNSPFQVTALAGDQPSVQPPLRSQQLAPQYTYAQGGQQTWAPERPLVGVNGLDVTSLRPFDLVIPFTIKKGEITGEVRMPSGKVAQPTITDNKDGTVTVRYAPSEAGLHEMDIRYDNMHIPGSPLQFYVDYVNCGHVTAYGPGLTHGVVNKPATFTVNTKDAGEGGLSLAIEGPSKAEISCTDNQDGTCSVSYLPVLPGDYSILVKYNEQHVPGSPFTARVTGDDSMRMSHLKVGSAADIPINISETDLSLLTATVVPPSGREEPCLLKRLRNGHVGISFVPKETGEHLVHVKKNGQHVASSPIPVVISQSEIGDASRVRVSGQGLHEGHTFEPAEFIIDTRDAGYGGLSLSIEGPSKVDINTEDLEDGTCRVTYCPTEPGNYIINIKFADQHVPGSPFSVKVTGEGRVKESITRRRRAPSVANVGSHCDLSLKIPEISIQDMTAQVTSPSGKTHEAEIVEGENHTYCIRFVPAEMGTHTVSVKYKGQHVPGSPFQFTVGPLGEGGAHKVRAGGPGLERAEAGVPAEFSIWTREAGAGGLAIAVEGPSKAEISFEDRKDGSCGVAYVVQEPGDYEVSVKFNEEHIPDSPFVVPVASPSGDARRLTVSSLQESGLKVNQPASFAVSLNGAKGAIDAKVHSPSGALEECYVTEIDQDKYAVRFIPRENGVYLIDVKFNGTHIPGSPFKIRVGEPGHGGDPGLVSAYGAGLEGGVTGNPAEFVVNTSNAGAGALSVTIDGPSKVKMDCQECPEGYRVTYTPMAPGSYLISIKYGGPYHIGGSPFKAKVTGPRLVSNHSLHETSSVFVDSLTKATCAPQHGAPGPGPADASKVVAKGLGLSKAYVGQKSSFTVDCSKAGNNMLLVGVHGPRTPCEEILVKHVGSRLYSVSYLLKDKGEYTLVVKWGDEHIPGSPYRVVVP
# UniProt P40227, sequence (P40227 whole entry): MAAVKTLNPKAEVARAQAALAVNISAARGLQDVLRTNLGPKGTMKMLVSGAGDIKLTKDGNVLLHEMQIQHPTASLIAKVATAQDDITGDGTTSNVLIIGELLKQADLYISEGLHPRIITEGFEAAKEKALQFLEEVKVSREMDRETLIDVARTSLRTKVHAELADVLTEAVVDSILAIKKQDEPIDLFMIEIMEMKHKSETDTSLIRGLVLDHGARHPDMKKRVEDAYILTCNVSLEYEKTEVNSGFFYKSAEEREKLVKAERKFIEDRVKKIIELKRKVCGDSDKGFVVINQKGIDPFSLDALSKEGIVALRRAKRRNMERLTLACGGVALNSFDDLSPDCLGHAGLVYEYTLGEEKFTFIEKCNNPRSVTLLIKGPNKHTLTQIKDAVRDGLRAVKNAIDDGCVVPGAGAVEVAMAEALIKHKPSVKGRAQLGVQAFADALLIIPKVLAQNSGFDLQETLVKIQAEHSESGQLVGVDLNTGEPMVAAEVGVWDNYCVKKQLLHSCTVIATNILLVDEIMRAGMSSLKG
row,Target,lysine labeling ratio R10:1
1,ENAH (lysine site: K574) (UniProt Q8N8S7),5.16
2,UniProt P62491 (lysine site: K179),2.31
3,ALDOC (lysine site: K111) (UniProt P09972),6.08
4,ENO1 (lysine site: K126) (UniProt P06733),3.29
5,IARS (lysine site: K382) (UniProt P41252),3.02
6,CCT2 (lysine site: K154) (UniProt P78371),3.78
7,DDR1 (lysine site: K112) (UniProt Q08345),2.03
8,PTPRJ (lysine site: K281) (UniProt Q12913),0.907 (active)
9,SPTBN1 (lysine site: K1421) (UniProt Q01082),3.37
10,CCT6A (lysine site: K530) (UniProt P40227),4.16
11,UniProt Q15149 (lysine site: K2396),2.3
12,ALDOA (lysine site: K42) (UniProt P04075),3
13,UniProt P61160 (lysine site: K368),3.41
14,RPS19 (lysine site: K43) (UniProt P39019),0.56 (active)
15,RPS19 (lysine site: K7) (UniProt P39019),4.55
16,UniProt Q15149 (lysine site: K2274),2.24
17,HNRNPM (lysine site: K48) (UniProt P52272),4.62
18,ITGA6 (lysine site: K986) (UniProt P23229),1.78 (active)
19,PLXNA1 (lysine site: K1084) (UniProt Q9UIW2),2.49
20,KIRREL (lysine site: K113) (UniProt Q96J84),2.15

row,Target,lysine labeling ratio R10:1
1,UniProt P54851 (lysine site: K126),3.69
2,FLNA (lysine site: K520) (UniProt P21333),2.73
3,LAMB1 (lysine site: K1505) (UniProt P07942),3.69
4,UniProt P08727 (lysine site: K370),3.4
5,ASPH (lysine site: K609) (UniProt Q12797),1.47 (active)
6,SLC39A6 (lysine site: K164) (UniProt Q13433),7.08
7,LDLR (lysine site: K783) (UniProt P01130),3.22
8,RPL3 (lysine site: K250) (UniProt P39023),2.54
9,C3 (lysine site: K1051) (UniProt P01024),6.25
10,RPL22 (lysine site: K52) (UniProt P35268),7.72
11,UniProt Q96JJ7 (lysine site: K119),3.06
12,SLC7A11 (lysine site: K222) (UniProt Q9UPY5),2.71
13,DCTN2 (lysine site: K65) (UniProt Q13561),1.14 (active)
14,EEF2 (lysine site: K572) (UniProt P13639),2.79
15,EDIL3 (lysine site: K106) (UniProt O43854),2.57
16,CCT2 (lysine site: K522) (UniProt P78371),3.39
17,SPTAN1 (lysine site: K1334) (UniProt Q13813),3.63
18,STS (lysine site: K368) (UniProt P08842),1.48 (active)
19,SEMA3C (lysine site: K158) (UniProt Q99985),5.63
20,FAT4 (lysine site: K2512) (UniProt Q6V0I7),2.31

# From the supplement of paper PMC11001985
